Data from PubChem BioAssay AID602143 (Vanderbilt Specialized Chemistry Center, 2011).
A number with no mark means an inactive call. Rule as the data show it: active = remaining activity below about 50%; inactive = the rest.

What follows are compounds tested against Phospholipase D2 (Homo sapiens) (UniProt O14939) (assay: PLD2 inhibitors in cells, cell-based, HEK293, single concentration (AID 602143;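 also: tested at 200 nM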)). Conditions: HEK293 cellular PLD2 activity, percent of control; active compounds read low.
Phospholipase D2 (Homo sapiens), sequence (O14939 whole entry, looked up): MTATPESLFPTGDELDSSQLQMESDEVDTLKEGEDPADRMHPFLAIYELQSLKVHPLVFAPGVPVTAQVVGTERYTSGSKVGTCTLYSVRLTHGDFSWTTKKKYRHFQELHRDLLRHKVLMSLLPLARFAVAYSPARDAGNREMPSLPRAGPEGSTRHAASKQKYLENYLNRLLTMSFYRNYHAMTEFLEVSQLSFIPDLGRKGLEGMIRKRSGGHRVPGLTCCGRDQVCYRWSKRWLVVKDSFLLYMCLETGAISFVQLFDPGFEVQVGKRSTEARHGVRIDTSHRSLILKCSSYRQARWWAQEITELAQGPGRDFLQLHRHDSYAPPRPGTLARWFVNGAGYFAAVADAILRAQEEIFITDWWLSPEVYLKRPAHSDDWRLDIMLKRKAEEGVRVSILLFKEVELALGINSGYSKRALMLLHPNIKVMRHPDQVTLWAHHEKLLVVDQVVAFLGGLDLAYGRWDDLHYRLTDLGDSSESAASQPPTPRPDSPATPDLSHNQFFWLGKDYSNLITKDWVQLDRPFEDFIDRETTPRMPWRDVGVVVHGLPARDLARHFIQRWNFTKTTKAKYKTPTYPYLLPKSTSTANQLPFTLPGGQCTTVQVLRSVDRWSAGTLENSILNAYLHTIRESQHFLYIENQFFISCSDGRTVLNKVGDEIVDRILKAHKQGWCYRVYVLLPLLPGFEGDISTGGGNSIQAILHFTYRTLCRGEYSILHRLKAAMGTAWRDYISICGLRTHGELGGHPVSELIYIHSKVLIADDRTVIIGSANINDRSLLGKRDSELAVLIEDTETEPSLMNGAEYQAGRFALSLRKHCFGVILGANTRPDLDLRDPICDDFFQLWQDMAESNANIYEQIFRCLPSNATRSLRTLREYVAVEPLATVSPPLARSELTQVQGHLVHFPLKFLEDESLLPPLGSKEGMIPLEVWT
Phospholipase D2 (Homo sapiens), sequence (O14939 whole entry, looked up): as above

| Compound | remaining activity [%] |
| --- | --- |
| O=C(NCCN1CCC2(CC1)CNc1ccccc12)C1CC1c1ccccc1 (stereo not given) | 91.2 |
| CN1CCC2(CCN(CCNC(=O)c3ccc4ccccc4c3)CC2)C1=O | 129 |
| O=C(NCCN1CCN(c2ccncc2)CC1)c1ccc2ccccc2c1 | 110 |
| O=c1[nH]c2ccccc2n1C1CCN(CCNC(=S)Nc2ccccc2F)CC1 | 87.4 |
| C[C@@H](CN1CCC2(CC1)CN(S(C)(=O)=O)c1ccccc12)NC(=O)c1ccc2ccccc2c1 | 115 |
| O=C(NCCN1CCC(n2c(=O)[nH]c3ccccc32)CC1)Nc1cccc(C(F)(F)F)c1 | 131 |
| O=C1c2ccccc2C(=O)N1CCN1CCC(n2c(=O)[nH]c3cc(Cl)ccc32)CC1 | 90.8 |
| Cn1c(=O)n(C2CCN(CCNC(=O)[C@H]3C[C@@H]3c3ccccc3)CC2)c2ccccc21 | 78.4 |
| O=C(c1ccc(Cl)cc1)N(CCN1CCC(n2c(=O)[nH]c3ccccc32)CC1)C(=O)c1ccc(Cl)cc1 | 94.2 |
| O=C(NCCN1CC=C(n2c(=O)[nH]c3ccccc32)CC1)[C@H]1C[C@@H]1c1ccccc1 | 114 |
| O=C(NCCN1CCC(n2c(=O)[nH]c3ccc(F)cc32)CC1)c1ccc(C(F)(F)F)cc1 | 61.8 |
| O=C(NCCN1CCC(n2c(=O)[nH]c3ccccc32)CC1)c1cccc(Cl)n1 | 75.4 |
| C[C@@H](CN1CCC(n2c(=O)[nH]c3ccc(F)cc32)CC1)NC(=O)c1ccc(F)cc1 | 66.8 |
| O=C(NCCN1CCC(n2c(=O)[nH]c3ccccc32)CC1)C(c1ccccc1)(c1ccccc1)c1ccccc1 | 93.2 |
| O=C(NCCN1CCN(c2ccncc2)CC1)c1cc2ccccc2s1 | 90.5 |
| CCCCS(=O)(=O)NCCN1CCC(n2c(=O)[nH]c3ccccc32)CC1 | 78.3 |
| C[C@@H](CN1CCC2(C=Cc3ccccc32)CC1)NC(=O)[C@H]1C[C@@H]1c1ccccc1 | 87.1 |
| O=C(NCCN1CCC(n2c(=O)[nH]c3ccccc32)CC1)C1CCCCCC1 | 104 |
| Cc1ccc(C(=O)N[C@@H](C)CN2CCC(n3c(=O)[nH]c4c(F)cccc43)CC2)cc1 | 98.2 |
| O=c1[nH]c2ccccc2n1C1CCN(CCNS(=O)(=O)c2ccc(OC(F)(F)F)cc2)CC1 | 81 |

| Compound | remaining activity [%] |
| --- | --- |
| C[C@@H](CN1CCC(n2c(=O)[nH]c3cc(-c4ccc(C(F)(F)F)cc4)ccc32)CC1)NC(=O)[C@H]1C[C@@H]1c1ccccc1 | 70.9 |
| Cc1ccc(C(=O)N[C@@H](C)CN2CCC(n3c(=O)[nH]c4ccc(F)cc43)CC2)cc1 | 64 |
| O=C1c2ccccc2C(=O)N1CCCN1CCC(n2c(=O)[nH]c3cc(Cl)ccc32)CC1 | 74.6 |
| O=c1[nH]c2ccccc2n1C1CCN(CCNS(=O)(=O)c2cccc(C(F)(F)F)c2)CC1 | 61.1 |
| O=C(CCc1ccc(F)cc1)NCCN1CCC(n2c(=O)[nH]c3ccccc32)CC1 | 93.5 |
| O=c1[nH]c2ccccc2n1C1CCN(CCNS(=O)(=O)c2ccc([N+](=O)[O-])cc2)CC1 | 80.3 |
| NC1(CN2CCC(n3c(=O)[nH]c4ccccc43)CC2)CCCC1 (tested in a mixture with another compound) | 66.9 |
| CC(C)[C@@H](CN1CCC(n2c(=O)[nH]c3ccccc32)CC1)NC(=O)c1ccc2ccccc2c1 | 73.3 |
| O=C(NCCN1CCC(n2c(=O)[nH]c3ccccc32)CC1)c1ncccn1 | 90.1 |
| O=c1[nH]c2ccccc2n1C1CCN(CCNS(=O)(=O)c2ccccc2[N+](=O)[O-])CC1 | 108 |
| COc1cccc(N2CCN(CCNC(=O)c3ccc(C(F)(F)F)cc3)CC2)c1 | 98.3 |
| O=C(NCCN1CCN(c2ccncc2)CC1)c1ccccc1-c1ccccc1 | 83.2 |
| C[C@@H](CN1CCC(n2c(=O)[nH]c3cc(-c4ccc(F)c(F)c4)ccc32)CC1)NC(=O)[C@H]1C[C@@H]1c1ccccc1 | 80.4 |
| C[C@@H](CN1CCC(n2c(=O)[nH]c3cc(I)ccc32)CC1)NC(=O)c1ccc(Cl)cc1 | 72.7 |
| O=c1[nH]c2ccccc2n1C1CCN(CCNS(=O)(=O)c2ccccc2Br)CC1 | 75.8 |
| O=C(NCCN1CCC(C(=O)NCC2CC2)CC1)c1ccc2ccccc2c1 | 108 |
| O=C(NCCN1CCN(c2ccccn2)CC1)c1ccc(Cl)cc1 | 106 |
| CC(C(=O)NCCN1CCC(n2c(=O)[nH]c3ccccc32)CC1)(c1ccccc1)c1ccccc1 | 65.3 |
| O=C(NCCN1CCC(C(=O)NCc2ccc(Cl)cc2)CC1)c1ccc2ccccc2c1 | 106 |
| NCCN1CCC(n2c(=O)[nH]c3cc(Cl)ccc32)CC1 (tested in a mixture with another compound) | 83.1 |
